The campaign covered roughly 13,000 compounds. About 3,200 (25%) showed an effect of 50% or more. This is one part of the list.
What follows are compounds tested on P. falciparum stage V gametocytes. Conditions: 48 h, 5 µM; inhibitor.
Set-up: BacTiter-Glo ATP luminescence viability of purified stage V gametocytes in 384-well plates, per cent inhibition versus DMSO
For `CC(CN1CCN(C)CC1)C(=O)Nc1ccc(-c2ccc(-c3nc4ccc(F)cc4[nH]3)cc2)cc1` (stereo not drawn) [TCMDC-136777], the “% Inhibition” value was 4.283%.
`COc1ccc(NC(=O)c2ccc3cc4ccccc4cc3c2)cc1N1CCN(C)CC1` [TCMDC-138983] was tested, and the “% Inhibition” value was 82.38%.
For `O=C(CCc1c[nH]cn1)Nc1cccc(-c2ccc(-c3nc4ccccc4[nH]3)s2)c1` [TCMDC-132152], the “% Inhibition” value was -14.42%.
With `CC(=O)N[C@@H]1c2cc(C(C)=O)ccc2OC(C)(C)[C@@H]1O` [TCMDC-139001] the “% Inhibition” value was 15.15%.
`CCN(CC)CCN(Cc1ccc(-c2ccc(C(F)(F)F)cc2)cc1)C(=O)Cn1c(CCc2cc(F)ccc2F)nc(=O)c2ccccc21` [TCMDC-140941] was tested, and the “% Inhibition” value was 67.52%.
`O=C1c2ccccc2C(=O)N1c1ccc(S(=O)(=O)N2CCOCC2)cc1` [TCMDC-125740] was tested, and the “% Inhibition” value was 8.047%.
`COc1ccc2nccc(NCC3(O)CCN(CC(O)c4ccc5c(c4)NC(=O)CS5)CC3)c2n1` (centres unmarked) [TCMDC-141462] was tested, and the “% Inhibition” value was 18.04%.
`CCCc1cc(Cc2cnc(N)nc2N)cc(CCC)c1OC` [TCMDC-137694] was tested, and the “% Inhibition” value was -10.37%.
With `O=C(Nc1cccc(OCc2ccccc2)c1)c1ccc(CN2CCC(Cc3ccccc3)CC2)cc1` [TCMDC-136885] the “% Inhibition” value was -23.99%.
For `O=C(Nc1cccc(-c2ccc(-c3nc4ccccc4[nH]3)cc2)c1)c1cccnc1` [TCMDC-136924], the “% Inhibition” value was -5.994%.
For `CCc1cccc(NC(=O)c2ccc(CN3CCCN(CC4CCCCC4)CC3)cc2)c1` [TCMDC-136399], the “% Inhibition” value was -29.35%.
In the case of `Cc1ccc(N2CCN(C(=O)c3cccc(-c4cncc5nc(-c6ccco6)n(C)c45)c3)CC2)nc1` [TCMDC-134992], the “% Inhibition” value is reported as -10.32%.
For `C=C[C@H]1CN(CCCCCCC)CC[C@H]1CCNc1ccnc2ccc(OC)cc12` [TCMDC-139204], the “% Inhibition” value was 104.6%.
For `COc1ccc2nccc(N3CCN(CCNCc4ccc5c(n4)NC(=O)CS5)CC3)c2n1` [TCMDC-141967], the “% Inhibition” value was -20.32%.
`CCC1CN2CCc3c([nH]c4ccccc34)C2CC1CC1=NCCc2c1[nH]c1ccccc21` (stereo not drawn) [TCMDC-141998] was tested, and the “% Inhibition” value was 9.363%.
With `CC(=O)Nc1cccc(Nc2c3ccccc3nc3ccccc23)c1` [TCMDC-123741] the “% Inhibition” value was -71.42%.
In the case of `CC(C)(C)NC(=O)COC(=O)c1c2c(nc3ccccc13)C(=Cc1ccc3c(c1)OCO3)CCC2` [TCMDC-125143], the “% Inhibition” value is reported as 31.31%.
For `Cc1nc2nc(N)nc(N)c2c(C)c1Cc1cccs1` [TCMDC-137642], the “% Inhibition” value was -3.344%.
With `Cc1cc(OCCCN2CCCCC2)ccc1NC(=O)COc1ccc(Cl)cc1C(=O)c1cc(Cl)cc(C#N)c1` [TCMDC-134725] the “% Inhibition” value was 48.49%.
For `COc1ccc(C2=C(Nc3ccc4oc5ccccc5c4c3)c3ccccc3C2=O)cc1` [TCMDC-125672], the “% Inhibition” value was 2.294%.
For `Cc1ccc(NC(=O)c2cc(S(=O)(=O)NC(C)(C)C)ccc2C)nc1` [TCMDC-125009], the “% Inhibition” value was 54.13%.
With `CC(C)(C)C/C=C\c1ccc(C(=O)NCC2CC2)cc1` [TCMDC-138516] the “% Inhibition” value was 17.43%.
For `CCCc1cc(=O)[nH]c(-n2nc(C)cc2NC(=O)c2cc3ccccc3o2)n1` [TCMDC-124939], the “% Inhibition” value was 13.85%.
`Cc1cccc(C(=O)NC(NC(=S)Nc2ccc([N+](=O)[O-])cc2)C(Cl)(Cl)Cl)c1` (stereo not drawn) [TCMDC-124177] was tested, and the “% Inhibition” value was 26.63%.
`Cc1ccc(NC(=O)Nc2ccccc2)cc1-c1ccc(C(=O)Nc2ccncc2)cc1` [TCMDC-133701] was tested, and the “% Inhibition” value was -4.063%.
With `OC(Cn1ccnc1)(c1ccc(Cl)cc1Cl)C1CCCCC1` (centres unmarked) [TCMDC-132084] the “% Inhibition” value was -1.887%.
In the case of `CC(C)Oc1ccc(C=CC(=O)Nc2noc3ccccc23)cc1` [TCMDC-125292], the “% Inhibition” value is reported as 41.66%.
With `O=C(/C=C/c1ccc(Cl)c(Cl)c1)NCCCCCN1CCC(NC(=O)Nc2cc(Cl)ccc2Cl)CC1` [TCMDC-135726] the “% Inhibition” value was -46.31%.
In the case of `CN1CCC(C(=O)Nc2cccc(-c3ccc(-c4nc5ccc(F)cc5[nH]4)cc3)c2)CC1` [TCMDC-132185], the “% Inhibition” value is reported as 12.21%.
For `COc1ccc(C(=O)Nc2ccc(-c3ccc([N+](=O)[O-])cc3)cc2)cc1CCCN(C)C` [TCMDC-132090], the “% Inhibition” value was 0.6115%.
In the case of `Cc1cccc(Nc2nc3nonc3nc2Nc2cccc(Cl)c2Cl)c1C` [TCMDC-125806], the “% Inhibition” value is reported as 15.39%.
For `COc1ccc(-c2ccc(CNCc3ccccc3)cc2)cc1S(=O)(=O)NCCN1CCCC1` [TCMDC-132230], the “% Inhibition” value was 103.5%.
For `CN1CCN(CCCN(C(=O)Nc2cc(C(F)(F)F)cc(C(F)(F)F)c2)c2ccccc2Cc2ccccc2)CC1` [TCMDC-136454], the “% Inhibition” value was -18.83%.
With `Cc1ccccc1C(=O)Nc1cccc(-c2nc3ncccn3c2C)c1` [TCMDC-125138] the “% Inhibition” value was 25.46%.
In the case of `COc1ccc2cc(-c3nc(-c4c(Cl)cccc4Cl)[nH]c3-c3ccnc(NCCC4CCCN4C)c3)ccc2c1` (stereo not drawn) [TCMDC-141248], the “% Inhibition” value is reported as 70.07%.
`COc1ccc2nccc(N3CCC(CCNCc4ccc5c(n4)NC(=O)CO5)CC3)c2c1.Cl` [TCMDC-141904] was tested, and the “% Inhibition” value was -28.1%.
For `Cc1noc(C)c1-c1cccc(CNCc2ccc(-c3ccc(-c4nc5cccc(C)c5[nH]4)cc3)cc2)c1.O=C(O)C(F)(F)F` [TCMDC-133061], the “% Inhibition” value was -10.97%.
`Cc1ccc2nc(/C=C/c3cccc4cc[nH]c34)[nH]c2c1` [TCMDC-138896] was tested, and the “% Inhibition” value was 83.23%.
For `O=C(Nc1ccc(Br)cc1)N(CCN1CCOCC1)CC(O)COCc1ccc(Cl)c(Cl)c1` (centres unmarked) [TCMDC-141490], the “% Inhibition” value was 5.181%.
In the case of `CCCCC(=O)NC(c1cccs1)c1cc(Cl)c2cccnc2c1O` (centres unmarked) [TCMDC-123653], the “% Inhibition” value is reported as 45.79%.
For `O=C(Nc1ccc2c(c1)CCN2C1CCN(Cc2ccc(F)cc2Cl)C1)c1ccco1` (centres unmarked) [TCMDC-135068], the “% Inhibition” value was -23.63%.
With `COc1ccc(-c2ccc(NC(=O)c3ccc(F)cc3)cc2)cc1CNC(C)C` [TCMDC-132515] the “% Inhibition” value was 64.88%.
`CC(Cc1ccc(OCCCCOc2ccccc2)cc1)NCCc1ccccc1Cl` (centres unmarked) [TCMDC-140019] was tested, and the “% Inhibition” value was 97.11%.
In the case of `COc1ccc2ncc(F)c(CCN3C4CCC3CC(NCc3ccc5c(c3)OCCO5)C4)c2n1` (centres unmarked) [TCMDC-135638], the “% Inhibition” value is reported as 37.56%.
With `NC(N)=NN=Cc1ccc2c(ccc3ccccc32)c1` [TCMDC-137912] the “% Inhibition” value was 86.91%.
For `CCc1cc2c(Sc3nnc(N)s3)ncnc2s1` [TCMDC-123993], the “% Inhibition” value was 80.67%.
In the case of `O=C(NCc1cccs1)[C@H](Cc1ccccc1)Nc1ccnc(NCCc2ccccc2)n1` [TCMDC-134810], the “% Inhibition” value is reported as 62.6%.
For `N#Cc1ccc(CN2CCCN(c3ccc(NC(=O)c4ccc(F)cc4)cc3)CC2)cc1` [TCMDC-134984], the “% Inhibition” value was -24.83%.
`CCCCCN1CCCC(CNS(=O)(=O)c2cccc(C(=O)Nc3ccc(C(F)(F)F)cc3)c2)C1` (centres unmarked) [TCMDC-133672] was tested, and the “% Inhibition” value was -63.4%.
With `NC(=O)C1CCN(Cc2ccc(-c3ccc(-c4nc5cc(F)ccc5[nH]4)cc3)cc2)CC1.O=C(O)C(F)(F)F` [TCMDC-132693] the “% Inhibition” value was 4.411%.
`CCCc1cc(C)ccc1OCCCON1C(NC(=O)OCC)=NC(NC(=O)OCC)=NC1(C)C` [TCMDC-131343] was tested, and the “% Inhibition” value was 12.88%.
In the case of `CCCN(CCC)S(=O)(=O)c1ccc(C(=O)N2CCC(C(=O)OCC)CC2)cc1` [TCMDC-139301], the “% Inhibition” value is reported as 16.88%.
In the case of `COc1ccc(NCCCNc2ccnc3ccccc23)cc1` [TCMDC-139253], the “% Inhibition” value is reported as -97.14%.
For `Nc1nc(N)c2cc(CNc3ccc(Cl)c(Cl)c3)ccc2n1` [TCMDC-141974], the “% Inhibition” value was -49.67%.
With `O=c1cc(NCCCNCc2cccc(I)c2)[nH]c2ccccc12` [TCMDC-139414] the “% Inhibition” value was -42.93%.
With `COc1ccc(Cn2ccc3c4c(N)nc(N)nc4ccc32)cc1` [TCMDC-139862] the “% Inhibition” value was 105.9%.
In the case of `CCN(CC)CCOc1c(Cl)cc(Cl)cc1CNCCCNc1cc(=O)c2ccccc2[nH]1` [TCMDC-139684], the “% Inhibition” value is reported as 26.89%.
`COc1ccccc1C(=O)Nc1cccc(N2CCC(NCc3ccc(-n4cccn4)cc3)CC2)c1` [TCMDC-124643] was tested, and the “% Inhibition” value was 0.3581%.
In the case of `O=C(/C=C/c1ccc(Cl)c(Cl)c1)NCCCCCN1CCC(c2c[nH]c3c(-c4ccccc4)cccc23)CC1` [TCMDC-139399], the “% Inhibition” value is reported as 108%.
In the case of `CCCC(CNCc1ccccc1)CNc1cc(=O)c2ccccc2[nH]1` (centres unmarked) [TCMDC-139434], the “% Inhibition” value is reported as 43.59%.
For `CCC(C)c1ccc(-n2c(Nc3ccccc3)nc3cc(S(N)(=O)=O)ccc32)cc1` (centres unmarked) [TCMDC-135490], the “% Inhibition” value was -10.42%.
In the case of `CC(C)Oc1ccccc1-c1csc(C(=O)NCC2CCN(Cc3ccc(C(C)(C)C)cc3)C2)c1` (centres unmarked) [TCMDC-134512], the “% Inhibition” value is reported as 5.537%.
`Oc1ccc(CN2CCN(CCOC(c3ccccc3)c3ccc(Cl)cc3)CC2)cc1Cl` (stereo not drawn) [TCMDC-135689] was tested, and the “% Inhibition” value was 3.239%.
For `CCCCNC(=O)[C@H](CC1CCCCC1)NC(=O)c1ccc(O)c(-c2ccc(OC)cc2)c1` [TCMDC-140803], the “% Inhibition” value was 9.095%.
With `c1ccc(-c2csc(Nc3nc4cc5c(cc4s3)OCO5)n2)nc1` [TCMDC-124550] the “% Inhibition” value was 41.05%.
For `CCC1(CC)CN(c2ccccc2)c2ccc(O)cc2S(=O)(=O)C1CC(C)C` (stereo not drawn) [TCMDC-137217], the “% Inhibition” value was -89.07%.
In the case of `Cc1cnc2ccc(NS(=O)(=O)c3ccc4c(Cl)cccc4c3)cc2c1N1CCNCC1` [TCMDC-139558], the “% Inhibition” value is reported as 37.46%.
`Cc1c(Cc2ccccc2Br)cnc2nc(N)nc(N)c12` [TCMDC-137244] was tested, and the “% Inhibition” value was -16.64%.
